In PubChem BioAssay (NCI):
About 83,000 compounds went through this panel and 20% of them were active in at least one assay; those are over-represented in the sample as a whole.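 Growth was measured after 48 h exposure to one concentration of compound in 96-well plates. Values under 10 count as active.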 Values without a mark were called inactive. The source made the active and inactive calls.

Key:
Assay in all cases: NCI-60 one-dose screen, 48 h (100 = growth as untreated, 0 = no growth, -100 = all killed)
Details in all cases: 10 µM unless noted
T-47D breast = test system: T-47D breast
BT-549 breast = test system: BT-549 breast
MDA-MB-435 melanoma = test system: MDA-MB-435 melanoma
SW-620 colon = test system: SW-620 colon
MCF7 breast = test system: MCF7 breast
HCT-116 colon = test system: HCT-116 colon
HCC-2998 colon = test system: HCC-2998 colon
KM12 colon = test system: KM12 colon

| Compound | growth (T-47D breast) | growth (BT-549 breast) | growth (MDA-MB-435 melanoma) | growth (SW-620 colon) | growth (MCF7 breast) | growth (HCT-116 colon) | growth (HCC-2998 colon) | growth (KM12 colon) |
| --- | --- | --- | --- | --- | --- | --- | --- | --- |
| N#C/C(=C/c1ccc([N+](=O)[O-])cc1)n1nnc2cc(F)c(F)cc21 | 11.6% | 77.3% | 64.2% | 59.7% | 8.8% (active) | 5.65% (active) | 70.5% | 13.1% |
| Cc1ccc(-c2nc(/C=C3/C(=O)Nc4ccccc43)c3ccccn23)cc1 | 80.7% | 104% | 94.3% | 64.8% | 37.2% | 66.8% | 109% | 88.4% |
| CC1(C)CC2=C3C=C[C@@H]4[C@@]5(C)CCC(=O)C(C)(C)[C@@H]5CC[C@@]4(C)[C@]3(C)CC[C@@]2(C(=O)O)CC1=O | 74.4% | 41.5% | 49.4% | 66.9% | 57.3% | 64.6% | 84.3% | 78.3% |
| Brc1ccc2[nH]cc(-c3nonc3-c3c[nH]c4ccccc34)c2c1 | 5.65% (active) | 73.9% | 47.1% | 60.4% | 29.3% | 36.9% | 21.5% | 16% |
| C#Cc1ccc(NC(=O)c2ccc(/C=C/C(=O)c3nccn3C)cc2)cc1 | 0.0135% (active) | -78.5% (active) | -44.7% (active) | -73.3% (active) | -45.4% (active) | -62.6% (active) | -89.2% (active) | -64.1% (active) |
| CC(=O)c1cc(O)c2ccccc2c1O | 87.1% | 91.7% | 111% | 108% | 75.2% | 95.4% | 166% | 106% |
| O=C(c1ccc(-c2nc(CSc3nc4ccccc4s3)no2)cc1)N1CCSCC1 | 11.1% | 67.7% | 70.6% | 82.4% | 72.5% | 49.8% | 94.9% | 57.7% |
| OCCNCCCOc1ccc2ncnc(Nc3ccc(Oc4cccc(C(F)(F)F)c4)c(Cl)c3)c2c1 | 38.7% | 95.6% | -65.2% (active) | -84.2% (active) | -40% (active) | 12.7% | -75.1% (active) | 3.05% (active) |
| COc1ccc(/C=N/C2=C(C#N)C(c3cccc(Cl)c3)c3c(ccc4ccccc34)O2)cc1 (configuration not stated) | 36.7% | 29.3% | -36% (active) | 23.7% | 11.1% | 21.8% | 65.4% | 24.9% |
| COCCNC(=O)c1ccc(-c2nc3ccc4[nH]ncc4c3c3c2CCCC3)cc1 | 44.5% | 10.3% | 16.4% | 11% | 35.9% | 13% | 47.5% | 19.7% |
| CCNc1cc(-c2cccc(OC(F)(F)F)c2)nc2ccc(N3CCCC3)cc12 | -24.6% (active) | 75.2% | 2.21% (active) | 4.43% (active) | 3.29% (active) | -15.9% (active) | 6.29% (active) | 4.19% (active) |
| CC(=O)OCc1nc(C#N)c(N(C)C)o1 | 83.9% | 91.2% | 100% | 101% | 92.9% | 93.4% | 97% | 110% |
| Fc1cccc(CNc2c3ccccc3nc3ccccc23)c1F | 68.3% | 90.6% | 87.3% | 41.4% | 29.8% | 17.5% | 58.4% | 87% |
| COc1ccc(C(=O)C2C(c3ccc(OC)cc3)CN(C)C23C(=O)Nc2ccccc23)cc1 (configuration not stated) | 85.8% | 105% | 97.6% | 95.2% | 98.8% | 84.4% | 88.4% | 93.9% |
| C/C(Nc1ccc(Cl)c(Cl)c1)=C1\CCOC1=O | 86.6% | 87.2% | 82.5% | 111% | 96.1% | 80.7% | 90.3% | 96.2% |
| CCN(CC)CCSc1nc(-c2ccccc2)c(C#N)c(=O)[nH]1 | 93.8% | 94.9% | 103% | 94.4% | 104% | 105% | -6.88% (active) | 118% |
| O=c1oc2ccccc2cc1C1=NN=C(SCc2ccccc2)SC1 | 85.5% | 102% | 107% | 106% | 94.3% | 99.1% | 109% | 99.7% |
| N#Cc1c(-c2cccs2)cc(-c2cccnc2)[nH]c1=O | 103% | 102% | 102% | 101% | 92.4% | 104% | 114% | 106% |
| COc1ccc(/C=N/NC(=O)CCN2c3ccccc3Sc3ccccc32)cc1 | 81.5% | 84.8% | 8.72% (active) | 57.4% | 42.7% | 69.4% | 92.3% | 53.8% |
| O=C(Cc1ccccc1)Nc1nc(O)c(/C=C2\C(=O)C=Cc3ccccc32)s1 | 90% | 98.9% | 101% | 95.7% | 101% | 90.1% | 110% | 106% |
| Cc1ccc(-c2csc(NC(=O)CN3CCN(c4cc5c(cc4F)c(=O)c(C(=O)O)cn5C4CC4)CC3)n2)cc1 | 6.74% (active) | 16.2% | 14.4% | 27.4% | 6.16% (active) | 14.2% | 31.2% | 8.87% (active) |
| N#Cc1c(-c2ccc(Cl)cc2)nc(NN=Cc2cccc(O)c2)nc1N1CCOCC1 | 64.6% | 73.1% | 87% | 64.8% | 60.1% | 57.9% | 103% | 81% |
| CN(C)CCNc1nc2c3cc(Cl)ccc3nn2c2ccccc12 | 86.6% | 73% | 65.3% | 23.7% | 35.3% | 22.9% | 56.3% | 39.5% |
| Cc1ccc(Sc2nnc(/N=C3\C(=O)Nc4ccccc43)s2)cc1 | 107% | 116% | 103% | 96.2% | 101% | 104% | 116% | 98.1% |
| CCN(CC)c1nc(SCc2ccccc2Cl)ncc1C | 86.3% | 134% | 108% | 105% | 106% | 94.2% | 106% | 108% |
| Cc1cnc(C(=O)NNc2nc3sc4c(c3c(=O)n2C)C(C)CCC4)cn1 (configuration not stated) | -7.99% (active) | 25.8% | 7.05% (active) | 10.2% | -12% (active) | 3.75% (active) | 29.5% | 6.33% (active) |
| CCc1nc2c(=O)[nH]cnc2o1 | 105% | 102% | 110% | 106% | 96.4% | 103% | 109% | 110% |
| COc1ccc2c(O)c(/C=C3\N=Nc4ccccc43)oc2c1C[C@@H]1CCNC[C@H]1F | 94.3% | 73.8% | 68.3% | 6.01% (active) | 18.3% | -68.2% (active) | 78% | 10.9% |
| O=C(/C=C(/C=C/c1cccc2[nH]ccc12)OB(F)F)/C=C/c1cccc2[nH]ccc12 | 7.95% (active) | -19.5% (active) | -34.4% (active) | 1.96% (active) | 4.29% (active) | -84.7% (active) | -84.1% (active) | -17.3% (active) |
